From PubChem BioAssay come the findings set out here.

The nature of the assay: JC-1 mitochondrial signal, unstimulated HepG2 cells – cell-based, JC-1 fluorescence, 24 h, 100 nL compound, profiling panel (AID 1167). Also: test concentration not given here. The conditions noted are these: HepG2 mitochondrial potential, higher = more signal.
For `COCCCNC(=O)[C@@]1(Sc2ccc(C)cc2)CC(=O)N(Cc2ccccc2)[C@@H]1c1ccc(CO)cc1I`, the z-score amounted to 0.735.
Molecule `COC(=O)[C@H](C)NC(=O)CCC1CC(OC(=O)NCCc2ccc(F)cc2)CC2(CCCC(COC(=O)NCC(c3ccccc3)c3ccccc3)O2)O1` (stereo partly specified) showed a z-score of -0.727.
Turning to `COc1ccccc1CN1C(=O)c2ccccc2[C@@H](C(=O)NCC(F)(F)F)[C@@H]1c1ccc(CO)cc1`, the z-score was determined as 1.62.
In the case of `Cc1cc2c(c(=O)o1)[C@H](O)[C@H]1O[C@H]1C2=O`, the z-score was -1.31.
The same measure for `CCN(CC)c1ccc(N2CC=CC34O[C@@H]5/C=C\CCC(C)OC(=O)C5[C@H]3C(=O)N(CCCO)[C@@H]4C2=O)cc1` (stereo partly specified): -0.356; for `O=C1O[C@@H](c2ccccc2)[C@@H](c2ccccc2)N2[C@@H](c3ccccc3OCCO)[C@]3(C(=O)Nc4ccc(C#CCCO)cc43)[C@@H](C(=O)O)[C@H]12`: 0.259.
The figure for `COc1ccc([Si](C)(C)[C@@H]2[C@@H](CC(=O)N3CCC[C@H]3CO)O[C@]3(C(=O)N(Cc4cccc(N5CCC5=O)c4)c4ccccc43)[C@H]2C)cc1` is -0.729; for `CC(C)(C)N1CC=CC23O[C@@H]4C=CCCOC(=O)C4[C@H]2C(=O)N(CCCCCO)[C@@H]3C1=O` (stereo partly specified) it is 0.705.
The figure for `COc1cccc([C@@H]2Oc3ccc(Br)cc3C(=O)[C@H]2O)c1` is -3.15; for `CO[C@H]1COC(=O)[C@@H]2CCCN2C(=O)CC=C[C@@H](C)[C@H](OC)COC(=O)CC=C[C@@H]1C` it is 1.23; for `CC(CCN1CCc2nc(-c3ccccc3)c(-c3ccccc3)cc2C1)=NO[C@H](C)c1cn([C@@H]2COC[C@H]2O)nn1` it is 1.34.
Molecule `COC(=O)[C@H]1COC(c2ccc(OCCCO)cc2)=N1` showed a z-score of -0.371.
The figure for `O=C1[C@H]2[C@H]3[C@H](O)[C@H](O)CC(=NOC[C@@H](O)COCc4ccco4)[C@H]3CC[C@H]2C(=O)N1Cc1ccc2c(c1)OCO2` is -0.41; for `CC[C@@H](c1ccccc1)n1c(=O)n2n(c1=O)[C@H]1[C@H](O)[C@@H]3O[C@@H]3C(=NOCC=C(C)CCC=C(C)C)[C@H]1CC2` it is -2.4.
The figure for `C[C@@H](c1ccccc1)N1C(=O)[C@H]2[C@H]3[C@H](O)[C@H](O)CC(=NOC[C@@H](O)COCc4ccco4)[C@@H]3CC[C@H]2C1=O` is -0.794; for `CO[C@H]1O[C@H](CO)[C@@H](OC(=O)Nc2ccc3c(c2)OCO3)[C@H](OC(=O)Nc2ccccc2-c2ccccc2)[C@@H]1OC(=O)Nc1ccccc1-c1ccccc1` it is -0.121.
The figure for `NCCCCCNC(=O)[C@@H]1C[C@@H]2C(=O)N3CCC[C@H]3C(=O)N2[C@@H]1c1cccc(OCCO)c1` is -1.5; for `C[C@@H]1C=CCC(=O)OC[C@H](C)C(=O)N2CCC[C@H]2C(=O)OC1` it is -0.248.
Regarding `CCCC=C(CCC)[C@@H](NC(=O)c1ccc(-c2ccccc2)cc1)c1ccc(C(=O)OC)cc1`, the z-score was -3.18.
In turn, `CCOC(=O)[C@H](Cc1ccccc1)NC(=O)CCC1CC(OC(=O)NCc2ccc3c(c2)OCO3)CC2(CCCC(COC(=O)NCC3CCCCC3)O2)O1` (stereo partly specified) came in with a z-score of 1.84.
`COc1ccc(COC(=O)NN=C2C[C@@H](O)[C@@H](O)[C@@H]3[C@@H]4C(=O)N(c5ccc(F)cc5F)C(=O)[C@@H]4CC[C@@H]23)cc1` came in with a z-score of 0.556.
`CC(C)[C@@H](OCc1ccccc1)[C@H](C)C=NO[C@H](C)c1cn([C@H](CO)Cc2ccccc2)nn1` yielded a z-score of -1.15.
In turn, `COC(=O)[C@H](C)NC(=O)CCC1CC(OC(=O)NCc2cccc3ccccc23)CC2(CCCC(COC(=O)NCCc3ccc(Cl)cc3)O2)O1` (stereo partly specified) showed a z-score of 0.159.
The figure for `COc1ccc(-c2nc3c(c4c2C[C@H](C)OC4)CN(CCC(C)C)CC3)cc1` is 1.7; for `O=C(NN=C1C[C@@H](O)[C@@H](O)[C@@H]2[C@@H]3C(=O)N(c4cccc(Oc5ccccc5)c4)C(=O)[C@@H]3CC[C@H]12)OCc1ccccc1` it is 0.559.
In turn, `CCOC(=O)CCN1C(=O)[C@H]2[C@H]3[C@H](O)[C@H](O)CC(=NNC(=O)OCc4ccc(OC)cc4)[C@@H]3CC[C@H]2C1=O` had a z-score of -0.547.
The molecule `CCN1C(=O)[C@H]2[C@H]3[C@H](O)C=CC(=O)[C@@H]3CC[C@H]2C1=O` yielded a z-score of 0.234.
The molecule `C=C(CCCC)C(=O)CC[C@@H](OC(C)=O)c1cccc(OCCO)c1` gave a z-score of -0.974.
As to `O=C1C[C@]2(c3ccc([N+](=O)[O-])cc3)C(=O)N(CCN3CCOCC3)c3cc(CO)ccc3[C@H]2N1CC12CC3CC(CC(C3)C1)C2`, the z-score is -0.141.
`[N-]=[N+]=NCc1ccccc1[C@@H]1OC(c2ccc(OCCCO)cc2)=N[C@]1(Cc1ccccc1)C(=O)N1CCOCC1`: the z-score came out at 0.787.
The same measure for `CC(C)N1CC=CC23O[C@@H]4C=CCCOC(=O)C4[C@H]2C(=O)N(CCCCCCO)[C@@H]3C1=O` (stereo partly specified): 0.614; for `CCCNC(=O)[C@@H]1c2ccccc2C(=O)N(Cc2ccccc2Cl)[C@H]1c1ccc(CO)cc1`: 3.3; for `CCN1C(=O)[C@H]2[C@H]3[C@H](O)[C@H](O)CC(=NOCc4ccccc4)[C@H]3CC[C@H]2C1=O`: -1.13.
The figure for `C[C@H](c1ccccc1)N1C(=O)[C@H]2[C@H]3[C@H](O)[C@H](O)CC(=O)[C@@H]3CC[C@H]2C1=O` is 0.032.
The figure for `COC(=O)C1=C(C)[C@@H](O)[C@@H](C)[C@H](c2c(OC)c(OC)c(C)c(OC)c2OC)O1` is -0.206.
The molecule `CC(=O)OC[C@H]1O[C@H](CC=NOC[C@@H](C)[C@H](OCc2ccccc2)C(C)C)C=C[C@@H]1OC(C)=O` displayed a z-score of -0.713.
